# Experimental data as given in PubChem BioAssay AID652025 (National Center for Advancing Translational Sciences (NCATS), 2013).
# Several values for one entry are separate records, joined by “and”; a condition that tells them apart may be missing. Identical values can stand only once. About 240 (0.067%) of roughly 360,000 compounds were called active. Cut-off read from the data, not from the text of the source: active = activation above about 50%; inconclusive = mostly about 30% to 49%; inactive = weaker than that. This excerpt belongs to a sample that is enriched for actives.
# Assay: qHTS of IL-2 Activators; note: 0% is about no effect
# Conditions: IL-2 activation reporter assay, cell-based qHTS; stronger effect = higher value; in transgenic mouse T cells; stimulated with anti-CD3/CD4/CD28 beads
# Description: The adaptive immune response against any infectious agent begins with the activation of an antigen specific T cell. This relatively rare and inert ("naive") T cell undergoes a massive proliferative expansion and differentiation process to generate sufficient number of potent pathogen-specific effector T cells. The effector T cells fight the infection by making cytokines and helping other cells to become fully armed as well. If any naive T cell has antigen receptors (TCRs) that can be activated by self peptides, then a variety of regulatory mechanisms kick in to prevent this cell from performing to its full potential. These processes collectively constitute the phenomenon of immunological tolerance and their failure leads to autoimmunity. One arm of tolerance involves generation of biochemical negative feedback downstream of the TCR (tuning). This is especially relevant to self antigens present in the body over long periods of time (chronic), which form the bulk of our proteome. The negative feedback serves to tune the TCR signaling, such that the ambient antigenic stimulation is nullified intracellularly. Unfortunately, this critical machinery serves as a target for chronic viral, bacterial and parasitic infections (as well as tumors), which can evade a robust immune response, simply by allowing T cells to tune down their signaling to pathogen or malignancy derived antigens. As such, disrupting the tuning in such cases would allow the tolerant T cell to function again and deliver a robust effector response.
# If a therapeutic can restore responsiveness to the tuned down T cell, even for a short time, they could combat the pathogen without any additional immunization. To that end, we have developed a sensitive HTS T cell based assay based on IL-2. This assay will be screened against the Molecular Libraries Small Molecule Repository (MLSMR) to find small molecules that could elicit this response.
# NIH Chemical Genomics Center [NCGC]
# NIH Molecular Libraries Probe Centers Network [MLPCN]
# Assay Submitter (PI): Ron Schwartz, NIAID
# 4 microL (750 cells/well) of unstimulated transgenic mouse T cells (columns 1-3,5-48) are dispensed into Aurora LoBase, black clear-bottom 1536-well assay plates; column 4 receives an identical concentration of transgenic memory T cells as a non-tolerant control. Compounds are then transferred via Kalypsys pin tool equipped with 1536-pin array (10 nL slotted pins, V&P Scientific, San Diego, CA). Following addition of compound and a 60 minute incubation, 1 microL of bead stimulation solution ((0.04 micron Fluospheres (Life technologies, CA) coated with 10ug/ml each anti-CD3 and anti-CD4 (clones 2C11 and GK1.5, BD Biosciences, CA) and mixed with 1ug/ml anti-CD28 (clone PV-1, BD biosciences, CA)). columns 2-48) is added to stimulate the IL-2 response pathway; media is instead added to column 1 as an unstimulated control, while PMA/ionomycin (Sigma Aldrich, MO) is added to column 3 as a control for IL-2 tolerance bypass. The plates are then incubated at 37 degrees C for 18 hours. EGFP and DsRed signal are then detected using an Acumen eX3 Explorer fluorescent plate cytometer. All cells are dispensed in cell media containing EHAA (Quality Biologicals, MD), RPMI (Quality Biologicals, MD), Glutamine (Life Technologies, CA), Penicillin/Streptomycin (Quality Biologicals, MD), 2-ME (Sigma Aldrich, MO) and 10% FBS (Gemini Bioproducts, CA) .
row,Structure (SMILES),activation
1,Cc1cccc2[nH]c(CN(C)C(=O)C3CCC(=O)N(CCc4ccccc4)C3)nc12 (stereo not given),-4.62% (inactive)
2,CC(=O)Nc1ccc(C(=O)Nc2cc(S(=O)(=O)N3CCOCC3)ccc2N2CCOCC2)cc1,-2.32% (inactive)
3,O=C(O)CCCCOn1ccnc1,1.09% (inactive)
4,O=C(O)c1ccccc1N=N/C(=N/Nc1cc(S(=O)(=O)O)ccc1O)c1ccccc1,0.118% (inactive)
5,CC(=O)c1cccc(NC(=O)C2CCCN(S(=O)(=O)c3cccc4nonc34)C2)c1 (stereo not given),2.63% (inactive)
6,CCOC(=O)c1cn[nH]c1NC(=S)Nc1ccccc1,-3.84% (inactive)
7,NC(=O)COC(=O)c1ccc2c(c1)C(=O)N(Cc1ccco1)C2=O,-0.0741% (inactive)
8,O=C(CS(=O)(=O)c1ccc(C(F)(F)F)cn1)NNC(=O)c1ccccc1,0.398% (inactive)
9,Cc1ccc(NC(=O)c2nc[nH]c2C(=O)N2CCCCC2)c(C(=O)c2ccccc2)c1,-0.352% (inactive)
10,CC1=C(C(=O)OC2CCCCC2)C(c2ccccc2F)NC(=O)N1 (stereo not given),-8.28% (inactive)
11,Cc1c2cn[nH]c(=O)c2c(C)n1Cc1ccc(F)cc1,-0.791% (inactive)
12,NC(=O)COc1ccc(C23CC4CC(CC(C4)C2)C3)cc1,-3.06% (inactive)
13,CCC[C@H]1CCCC/C=C\CCCC(=O)OCCN1C(=O)OC(C)(C)C,-3.09% (inactive)
14,C=C1CCC(N(O)c2cc(C)on2)C(=C)CCC2C1CC2(C)C (stereo not given),-0.223% (inactive)
15,O=C1/C(=C/c2cccs2)SC(=S)N1C1CCS(=O)(=O)C1 (stereo not given),2.78% (inactive)
16,COc1ccccc1N(CC(=O)Nc1ccccc1C(=O)N1CCCC1)S(C)(=O)=O,-1.54% (inactive)
17,[O-][n+]1c2c(nn1-c1ccc(Cl)c(Cl)c1)-c1nonc1CC2,0.19% (inactive)
18,COc1ccc(CCC(=O)N2CCN(S(=O)(=O)c3ccc(OC)cc3)CC2)cc1,0.152% (inactive)
19,Cc1c(C(=O)NC(=S)NCc2cccnc2)oc2ccccc12,-3.54% (inactive)
20,O=C(C[n+]1ccc2c(c1)nnn2-c1ccccc1)c1ccc(Cl)cc1,-1.14% (inactive)
21,CN1CCN(c2ccc(CNS(=O)(=O)c3cccc(F)c3)cc2)CC1,-0.358% (inactive)
22,O=C(Oc1ccc(Br)cc1C(=S)N1CCOCC1)c1cccc([N+](=O)[O-])c1,0.801% (inactive)
23,O=c1[nH]c(CSc2ccccc2)nc2c1oc1ccccc12,0.844% (inactive)

row,Structure (SMILES),activation
1,O=C(CSc1nc(Nc2ccccc2)nc(N2CCOCC2)n1)Nc1cc(Cl)ccc1O,-3.68% (inactive)
2,Cn1cccc1C1(C(F)(F)F)NCCNC1=O (stereo not given),-1.5% (inactive)
3,COc1ccc(CCc2nnc(CCC(=O)NCc3cnn(-c4ccccc4C)c3)o2)cc1,-0.0481% (inactive)
4,COC(=O)C1=C(N)Oc2c(oc(CO)cc2=O)C1c1c(F)cccc1Cl (stereo not given),1.1% (inactive)
5,Cc1cccc(N=Nc2c(O)[nH]c3ccc(F)cc23)c1,137% (active)
6,COc1ccc(CCNC(=O)c2ccc(NC(=O)CC3SC(N4CCCCC4)=NC3=O)cc2)cc1OC (stereo not given),1.44% (inactive)
7,Cc1ccc(CNC(=O)CSc2nnc3c(n2)[nH]c2ccc(F)cc23)cc1,-0.754% (inactive)
8,CCN1/C(=C\c2ccc3ccccc3[n+]2CC)Sc2cc(C)ccc21,83.8% (active)
9,CN1CCN(S(=O)(=O)c2ccc(N3CCN(S(=O)(=O)c4cccs4)CC3)nc2)CC1,0.642% (inactive)
10,C=CCN1C2CCCC1CC(NC(=S)Nc1cccc(OC)c1)C2 (stereo not given),-0.0533% (inactive)
11,O=C(O)C1C2C=CC(C2)C1C(=O)N1CCN(CCO)CC1 (stereo not given),-0.292% (inactive)
12,CCn1nc(C)c(CN2CCN(Cc3ccc(OC)c(C)c3C)C(CCO)C2)c1C (stereo not given),-3.09% (inactive)
13,Cc1ccc(NC(=O)CSc2nc(=O)n(CCN(C)C)c3c2CCCC3)c(C)c1,0.222% (inactive)
14,CCCCc1nc2cc(C(=O)NCCc3cnn(C)c3)ccc2o1,-2.8% (inactive)
15,COc1ccc(N2CCN(C3CCCCC3NS(=O)(=O)c3ccccc3)CC2)cc1 (stereo not given),-5.42% (inactive)
16,O=C(NNc1ccccc1Cl)C(O)(c1cccc(C(F)(F)F)c1)c1cccc(C(F)(F)F)c1,-0.487% (inactive)
17,Cc1c(C(=O)OCC(=O)N2CCCC2=O)oc2ccccc12,-1.29% (inactive)
18,Cc1ccc(C)c(NS(=O)(=O)c2cc(Br)cnc2N)c1,-0.259% (inactive)
19,O=C(Nc1ccc(Br)cc1)C1CCC(=O)N1Cc1ccccc1Cl (stereo not given),-1.19% (inactive)
20,COc1ccc(COC[C@H](CC(C)C)N2CCN(C(=O)c3cccc(C(F)(F)F)c3)CCC2=O)cc1,-1.15% (inactive)
21,CON(C)S(=O)(=O)c1ccc2c(c1)NC(=O)C1CCCN21 (stereo not given),-2.38% (inactive)
22,Cc1cc(C)c2c(-n3cccc3)c(C(=O)NNS(=O)(=O)c3ccc(F)cc3)sc2n1,0.79% (inactive)
23,CSCC[C@H](NC(=O)N1CCn2c1nc1ccccc12)C(=O)NCc1ccc2c(c1)OCO2,-1.15% (inactive)

row,Structure (SMILES),activation
1,CCOC(=O)N1CCN(C(=O)c2ccccc2SCC(=O)NCC2CCCCC2)CC1,-1.16% (inactive)
2,O=C(NCc1ccccc1Cl)c1csc([C@@H]2O[C@H](CO)[C@@H](O)[C@H]2O)n1,0.0054% (inactive)
3,Nc1nc(-c2sc3nc4c(cc3c2N)CCCC4)nc(N2CCOCC2)n1,-1.7% (inactive)
4,Cc1cc(NC(=O)c2cc(-c3cccs3)on2)nn1Cc1ccc(Cl)cc1,0.242% (inactive)
5,CCCc1cc(=O)[nH]c(SCc2cc(=O)oc3c(C)c(C)ccc23)n1,-0.327% (inactive)
6,CC1CN(C(=S)Nc2cccc(F)c2)CC(C)O1 (stereo not given),0.508% (inactive)
7,COc1ccc2nc(Nc3nc(-c4cc5ccccc5oc4=O)cs3)sc2c1,57.4% (active)
8,CN1CCN(c2ccc3c(c2)OC[C@H](Cc2ccccc2)NS3(=O)=O)CC1,1.2% (inactive)
9,O=C1Cc2ccccc2Sc2ccc(Cl)cc21,-0.448% (inactive)
10,CCN(CC)S(=O)(=O)c1ccc(N2CCN(C)CC2)c(NC(=O)Nc2ccccc2F)c1,-1.22% (inactive)
11,CC1(C(=O)NCc2ccc(F)c(F)c2)Cc2c(-c3ccc4c(c3)OCO4)ccnc2O1 (stereo not given),0.821% (inactive)
12,CC(C)OC(=O)Cn1nc(C(F)(F)F)c2c1CCCC2,0.525% (inactive)
13,O=C1CCC(Cc2ccccc2)N1 (stereo not given),-3.46% (inactive)
14,CC(C)C[C@@H](N)c1nnc(SCC(=O)c2ccc(Cl)cc2)o1,0.422% (inactive)
15,CCN(CC(=O)NCCCN1CCOCC1)S(=O)(=O)c1cc(Cl)ccc1Cl,-0.326% (inactive)
16,Cn1c2ccc(F)cc2c2nnc(NN)nc21,0.485% (inactive)
17,O=C(Nc1ccc(F)c(Cl)c1)C1CCN(S(=O)(=O)c2cccnc2)CC1,-4.67% (inactive)
18,CCOc1ccc(C(=O)NC(C(=O)NCc2ccccn2)C(C)C)cc1 (stereo not given),-4.42% (inactive)
19,C=CCOC(=O)N1CCC2CC1c1cc(-c3ccc(OC)cc3)ccc12 (stereo not given),-0.638% (inactive)
20,CC(=O)NCCC(=O)Nc1nc(C)c(Cc2ccc3c(c2)OCO3)s1,-2.95% (inactive)
21,C[C@]12C=CC(=O)C=C1CC[C@@H]1[C@@H]2C(=O)C[C@@]2(C)[C@H]1CC[C@]2(O)C(=O)CO,0.342% (inactive) and -0.368% (inactive)
22,CN(CCO)Cc1csc2ccc(Br)cc12,-0.737% (inactive)
23,CO[C@@H]1CN(C)C(=O)c2cc(NC(=O)Nc3cc(F)ccc3F)ccc2OC[C@H](C)N(C(=O)c2ccccn2)C[C@@H]1C,-0.0824% (inactive)

row,Structure (SMILES),activation
1,CCOCCCN(C)C1CCN(C(=O)c2oc3ccccc3c2NC(=O)Cc2cccc([N+](=O)[O-])c2)CC1,-1.43% (inactive)
2,CCOc1ccc(NC(=O)CN(C)CC(=O)Nc2cccc(Cl)c2C)cc1OCC,-1.33% (inactive)
3,O=C(CCN1C(=O)c2ccccc2C1=O)NNC(=O)c1ccc(Cl)cc1Cl,0.499% (inactive)
4,O=C(NCc1cccnc1)c1cc(C2CCCCN2C(=O)CCc2ccccc2)on1 (stereo not given),-0.0033% (inactive)
5,COc1ccc(C(=O)C2CCCN(C(=O)c3cc4nc(C)cc(C)n4n3)C2)cc1F (stereo not given),-1.95% (inactive)
6,CC(=O)Nc1ccc(CN2CCN(Cc3ccc(F)c(F)c3)C(CCO)C2)cc1 (stereo not given),-0.804% (inactive)
7,CC(C)(C)NC(=O)CN1CCC(NC(=O)C23CC4CC(CC(C4)C2)C3)CC1,-0.682% (inactive)
8,COc1cccc2oc(CCc3ccccc3)cc(=O)c12,2.76% (inactive)
9,Cc1cc2cc3c(N)[nH]nc3nc2cc1C,-0.975% (inactive)
10,O=c1c(-c2ccc(Cl)cc2)[n+]([O-])c2ccccc2n1OCc1nc2ccccc2[nH]1,-0.455% (inactive)
11,O=C(CSc1ccsc1[N+](=O)[O-])N1CCCCC1,-0.638% (inactive)
12,CC1CC(NC(=S)N(C)C)CC(C)(C)C1 (stereo not given),-1.93% (inactive)
13,CCCN(CC1CC1)C(=O)COC(=O)c1ccc(C)cc1O,-0.72% (inactive)
14,Cc1ccc(CNC(=O)Cn2cnc3c(NCc4ccccc4)ncnc32)o1,-0.27% (inactive)
15,CN1CCC(N(C)S(=O)(=O)c2ccc(NC(=O)c3cccc(C#N)c3)cc2)CC1,0.319% (inactive)
16,O=C1/C(=C\c2cccnc2)CN(Cc2ccccc2)C/C1=C\c1cccnc1,-0.836% (inactive)
17,Cc1ccc(-n2c(C)nnc2SCC(=O)NC2CC2)cc1,-1.22% (inactive)
18,C=CCn1c(CCNC(=O)c2ccccc2F)nnc1SCC(=O)Nc1ccc(OC)cc1,0.0893% (inactive)
19,O=C(O)CN(Cc1ccco1)S(=O)(=O)c1ccccc1,0.214% (inactive)
20,Cc1noc(/C=C/c2ccco2)c1S(=O)(=O)N1CCC(C(=O)Nc2ccc(Cl)cn2)CC1,-0.421% (inactive)
21,Cc1ccccc1-n1nnc2c(=O)oc3ccccc3c21,-0.569% (inactive)
